Screening data deposited in PubChem by National Center for Advancing Translational Sciences (NCATS).
Shown are actives, neighbours in structure and some others; about 7.3% of the full set was active somewhere.
HEK293 tox: Cytotoxic Profiling in HEK 293 Cell Line of Diverse Libraries Using Quantitative High-Throughput Screening. HEK 293 viability, ATP luminescence (CellTiter-Glo), 48-72 h. Potency, µM (top dose mostly 115 µM), for inactives: at the highest dose activity change, negative = cytotoxicity, most hits filed as inhibitors. actives 6.6% (n = 94,000). AID 1345083, 2018; further: potency means the concentration at half of the fitted maximal effect; nearly all actives have a fitted effect of over 60% in size
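HEK 293 cells at 250 cells/well were exposed to compounds by pintool transfer for 48 or 72 hr at 37 degree Celsius, 5% CO2. Viability was read as ATP-coupled luminescence with CellTiter-Glo after 10 min at room temperature.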
SNCA viab count: GF-AFC viability counterscreen for inhibitors of alpha-synuclein gene (SNCA) expression | HEK-293-SNCA-luc viability, GF-AFC fluorescence, 24 h | Potency, µM (titrated, usually from 57.1 µM), without a hit: at the highest dose activity change, negative = cytotoxicity, most hits filed as cytotoxic | actives 0.12% (n = 150,000) | AID 1671193, 2021;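 further: potency means the concentration at half of the fitted maximal effect; 0% = DMSO-treated cells and -100% = medium-only wells without cells; nearly all actives have a fitted effect of over 30% in size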
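HEK-293-SNCA-luc cells (1500/well) plated 24 h, then exposed 24 h to a dilution series; GF-AFC added 30 min at 37C, fluorescence 405/540 nm; normalised to medium-only and DMSO wells, Hill fit.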
IP6K1 inh: Primary qHTS assay for small molecule inhibitors of Inositol hexaphosphate kinase 1 (IP6K1) | IP6K1 kinase, ADP-Glo luminescence, 2 h; hits give low values | actives 0.81% (n = 140,000) | activity change, % (series mostly up to about 58 µM) | Inositol hexakisphosphate kinase 1 (Homo sapiens), Q92551; in the data active means activity change below about -25%
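ADP-Glo luminescence measures ADP made by human IP6K1 during a 2 h RT reaction with ATP/IP6 (mix at 1.3 mM/130 uM); top library doses 57.5 and 19.1 uM final.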
FLuc inh: Firefly luciferase inhibition profiling of diverse chemical library using quantitative high-throughput screening; Luciferin 4-monooxygenase (Photinus pyralis), P08659; purified P. pyralis luciferase, luminescence, biochemical; Potency, µM (doses to about 115 µM), usual class: inhibitors; actives 2.5% (n = 76,000); AID 1347043, 2019; further: potency means the concentration at half of the fitted maximal effect; nearly all actives have a fitted effect of over 65% in size
Target sequence (P08659 whole entry, looked up): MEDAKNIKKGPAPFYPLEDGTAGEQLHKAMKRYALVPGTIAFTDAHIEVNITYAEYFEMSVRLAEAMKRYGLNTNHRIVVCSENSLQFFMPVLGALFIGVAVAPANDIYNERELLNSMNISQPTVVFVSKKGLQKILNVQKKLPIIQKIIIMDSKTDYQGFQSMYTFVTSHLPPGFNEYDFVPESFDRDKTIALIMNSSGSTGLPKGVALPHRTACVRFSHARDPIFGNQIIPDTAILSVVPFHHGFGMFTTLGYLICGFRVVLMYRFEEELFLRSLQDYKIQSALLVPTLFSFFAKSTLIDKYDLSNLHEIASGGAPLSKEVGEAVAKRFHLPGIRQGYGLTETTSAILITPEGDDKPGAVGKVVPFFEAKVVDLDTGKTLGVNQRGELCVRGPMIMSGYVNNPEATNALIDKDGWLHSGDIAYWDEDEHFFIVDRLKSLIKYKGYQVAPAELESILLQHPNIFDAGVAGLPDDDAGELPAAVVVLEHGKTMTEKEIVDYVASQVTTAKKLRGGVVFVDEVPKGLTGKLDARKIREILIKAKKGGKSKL
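Luminescence read by CCD imager after adding enzyme (10nM final) to wells holding compound, titrated in qHTS. Substrates 10uM each D-luciferin and ATP; buffer 50mM Tris acetate pH 7.5, 10mM Mg acetate, Tween-20, BSA.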
SNCA expr inhib: Primary qHTS assay for inhibitors of alpha-synuclein gene (SNCA) expression. Potency, µM (top dose mostly 57.2 µM), inactives show at the highest dose activity change, negative = inhibition, usual class: inhibitors. AID 1671194, 2021. HEK-293 SNCA-luciferase knock-in, luminescence, 24 h. actives 0.17% (n = 140,000);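 further: potency means the concentration at half of the fitted maximal effect; plate controls were DMSO cells for no effect and cell-free wells for full effect; nearly all actives have a fitted effect of over 45% in size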
NIH3T3 tox: Cytotoxic Profiling in NIH 3T3 Cell Line of Diverse Libraries Using Quantitative High-Throughput Screening; NIH 3T3 viability, CellTiter-Glo ATP luminescence, 48-72 h; Potency, µM (highest dose often 96.7 µM), inactives show at the top dose activity change, negative = cytotoxicity, hits mostly inhibitors; actives 4.3% (n = 94,000); AID 1345082, 2018; further: potency means the concentration at half of the fitted maximal effect; nearly all actives have a fitted effect of over 55% in size
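Cytotoxicity is measured as loss of cellular ATP: NIH 3T3 cells (400/well) are exposed to compound for 48 or 72 hr at 37 °C, then CellTiter-Glo luminescence is imaged after 10 min at room temperature.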
An asterisk follows results filed as active; [ ] = dose if it differs, or a comment. Unless noted, the call rests on the fitted dose curve; in most records, active means well fitted curve in the direction sought with a large enough effect; inconclusive means small, poorly fitted or top-dose-only effect, or another doubt; inactive means no such curve, though single readings can be large; an effect the other way counts as inactive or inconclusive. Unless noted, on the % scale 0 is the no-effect control and ±100 the full control effect.

For O=C(C1CN(C2CCCCC2)C(=O)N1)N1CCc2ccccc2C1 (configuration not stated) the results were HEK293 tox 25µM*, SNCA viab count 11%[12.5 µM], IP6K1 inh 4, SNCA expr inhib 4%[87.6 µM] and NIH3T3 tox inconclusive.
Screening COCCN1CCNc2nc(COc3ccc(Oc4ccccc4)cc3)n(Cc3ccccc3)c2C1=O returned HEK293 tox inconclusive, SNCA viab count -22%, IP6K1 inh -17, FLuc inh inactive, SNCA expr inhib inconclusive and NIH3T3 tox 45µM*.
For COc1ccc(NC(=O)C2CCN(C(=O)c3ncn4c3COC(c3ccc(F)cc3)C4)CC2)cc1F (configuration not stated) the results were HEK293 tox -8%, SNCA viab count -4%, IP6K1 inh -15, FLuc inh inconclusive, SNCA expr inhib 43% and NIH3T3 tox 0%.
Cc1ccc(N2C[C@]34C=C[C@H](O3)C(C(=O)N(C)Cc3ccno3)C4C2=O)cc1C (some centres not stated) was read as HEK293 tox inactive, SNCA viab count -5%, IP6K1 inh 4, FLuc inh inactive, SNCA expr inhib 7% and NIH3T3 tox 1%.
`CCCc1ccc([S+](=O)([O-])N2CCC3(CC2)[C@H](C(=O)OCC)[C@@H](O)C(=O)N3C)cc1` gave HEK293 tox -30%, IP6K1 inh -10 and NIH3T3 tox inconclusive.
`COc1ccc(Cn2c(=O)c3ccnn3c3ccc(C(=O)NCc4cccnc4)cc32)cc1` gave HEK293 tox inconclusive, SNCA viab count 1%, IP6K1 inh 8, FLuc inh inactive, SNCA expr inhib -9% and NIH3T3 tox -2%.
Screening CCC(CC)C(=O)N1CC2=CC(C)(C)COc3ccc(OC)c(c32)C1 returned HEK293 tox inconclusive, IP6K1 inh 20 and NIH3T3 tox inconclusive.
